Source: PubChem (National Center for Advancing Translational Sciences (NCATS))
Sm TGR inh: qHTS Assay for the Inhibitors of Schistosoma Mansoni Peroxiredoxins; purified TGR, DTNB reduction, TNB absorbance 405 nm; Potency, µM (series often up to 114 µM), most hits filed as inhibitors; 360,000 compounds, 3% hits; AID 485364, 2010; note: nearly all actives have a fitted effect of over 60% in size
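TGR 20 nM + NADPH 100 uM (dispensed conc.), cpd preinc 15 min RT; start with NADPH (500 uM addition) then DTNB (15 mM addition). Kinetic TNB absorbance, 405 nm filter. Four-parameter Hill fit across titration.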
LmPK inh: qHTS Assay for Inhibitors of Leishmania Mexicana Pyruvate Kinase (LmPK); Potency, µM (top dose mostly 57.5 µM), most hits filed as inhibitors; 290,000 compounds, 0.37% hits; purified LmPK, Kinase-Glo ATP luminescence, 1 h; Q27686
Target sequence (Q27686 whole entry, looked up): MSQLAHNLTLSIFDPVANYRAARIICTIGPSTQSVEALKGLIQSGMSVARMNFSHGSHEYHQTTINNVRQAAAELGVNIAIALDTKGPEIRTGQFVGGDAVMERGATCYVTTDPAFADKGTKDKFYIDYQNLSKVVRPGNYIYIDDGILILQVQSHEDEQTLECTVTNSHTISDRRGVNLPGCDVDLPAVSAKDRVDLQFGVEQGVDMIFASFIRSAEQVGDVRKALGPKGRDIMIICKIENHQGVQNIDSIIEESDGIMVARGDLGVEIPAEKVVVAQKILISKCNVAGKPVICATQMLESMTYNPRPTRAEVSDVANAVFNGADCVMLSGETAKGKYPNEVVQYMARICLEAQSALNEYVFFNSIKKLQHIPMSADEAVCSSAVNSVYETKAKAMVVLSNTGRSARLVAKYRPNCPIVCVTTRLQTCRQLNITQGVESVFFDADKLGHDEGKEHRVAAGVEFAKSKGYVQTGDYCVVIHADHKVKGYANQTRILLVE
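In 50 mM imidazole pH 7.2 with 7 mM MgCl2, LmPK (0.1 nM) turned over PEP (0.5 mM) and ADP (0.1 mM) for 1 h at room temperature. Luciferase read-out of ATP.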
CHX counter: Cycloheximide Counterscreen for Small Molecule Inhibitors of Shiga Toxin; AID 2314, 2010; cell reporter, cycloheximide protein synthesis inhibition counterscreen; 300,000 compounds, 12% hits; max response, %; in the data active = max response mostly above about 13%, no sharp cut-off; inactive = mostly below about 14%; note: read at 38.3 µM for the half of the compounds with a filed dose
Shiga inhibitor: A qHTS for Small Molecule Inhibitors of Shiga Toxin; inhibition, % at 38.7 µM; AID 2315, 2010; 290,000 compounds, 9.2% hits; Vero cells, Shiga toxin protein synthesis inhibition reporter; in the data active = inhibition mostly above about 28%, no sharp cut-off; inactive = mostly below about 43%
Tb PYK inh: qHTS of Trypanosoma Brucei Inhibitors; pyruvate kinase (Trypanosoma brucei), Q57TT1; TbPYK enzyme, Kinase-Glo Plus ATP luminescence, 45 min; Potency, µM (highest dose often 76.8 µM), usual class: inhibitors; 410,000 compounds, 0.12% hits; AID 624173, 2012; note: nearly all actives have a fitted effect of over 50% in size
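Activity of T. brucei pyruvate kinase was followed by Kinase-Glo Plus luminescence after the enzyme reacted 45 min at room temperature with 130 uM ADP (final) and substrate. Test compounds were added before ADP at multiple concentrations.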
Giardia FBPA inh: qHTS Assay for Inhibitors of Fructose-1,6-bisphosphate Aldolase from Giardia Lamblia | 290,000 compounds, 0.71% hits | Potency, µM (doses to about 59.6 µM), actives largely listed as inhibitors | purified Giardia FBPA; note: nearly all actives have a fitted effect of over 55% in size
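40 nM FBPA preincubated 10 min at RT with compound (up to 57.5 uM final), then substrate plus GAPDH/TPI/NAD/arsenate coupling and diaphorase/resazurin added. Fluorescence read after 20 min at RT, 525/598 nm.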
Each line names hits and unclear results; the compound was inactive in the other large screens. The full list was thinned out, with hits kept by preference. Unless noted, calls come from the whole dose curve; as a rule, active = well fitted curve in the direction sought with a large enough effect; inconclusive = small, poorly fitted or top-dose-only effect, or another doubt; inactive = no such curve, though single readings can be large; an effect the other way counts as inactive or inconclusive.

CCS(=O)(=O)NCc1csc(-c2ccccc2)n1	CHX counter 15
COc1ccc(C(=O)NCc2nc(-c3cccc(C)c3)no2)cc1OC	none (no result: LmPK inh, CHX counter, Shiga inhibitor, Giardia FBPA inh)
COc1ccc(OC)c2sc(NNC(=O)COc3ccccc3)nc12	none
COc1ccc(O)c(C2=Nc3ccccc3N=C(c3cccs3)C2)c1	CHX counter 15.5
CCN(CC)c1ccc(-c2nc(-c3ccco3)no2)cc1[N+](=O)[O-]	none (no result: LmPK inh, CHX counter, Shiga inhibitor, Giardia FBPA inh)
O=C1/C(=C/C=C/c2ccccc2)Oc2c1ccc(O)c2CN1CCN(CCO)CC1	Sm TGR inh 40µM
NS(=O)(=O)c1ccc(NC(=S)NC(=O)c2ccc3c(c2)OCO3)cc1	Giardia FBPA inh inconclusive
COc1ccc(C(=O)Nc2ccc(-c3nc4ncccc4o3)cc2C)cc1Br	none (no result: LmPK inh, CHX counter, Shiga inhibitor, Giardia FBPA inh)
O=S(=O)(c1ccc(F)cc1)N1CCN(c2nc(-c3ccc(F)cc3)nc3cc(Cl)ccc23)CC1	none (no result: Sm TGR inh, LmPK inh, Tb PYK inh, Giardia FBPA inh)
O=C(NCCCc1ccccc1)c1cccc(Br)c1	none (no result: Sm TGR inh, LmPK inh, CHX counter, Shiga inhibitor, Giardia FBPA inh)
CN1CCN(c2ccc(NC(=O)C(C)(c3ccccc3)c3ccccc3)cc2)CC1	none
CSc1ncc(Cl)c(C(=O)N(Cc2ccc(C(C)C)cc2)C2CCS(=O)(=O)C2)n1 (centres undefined)	none (no result: LmPK inh, CHX counter, Shiga inhibitor, Giardia FBPA inh)
Cc1ccc2c(c1)c1c3n2CCN(C(=O)CCl)C3CCC1 (centres undefined)	Sm TGR inh 22µM, CHX counter 9.8
COc1coc(C(O)C[N+](=O)[O-])cc1=O (centres undefined)	Sm TGR inh 50µM, Tb PYK inh inconclusive
Cc1nc2cc(NC(=O)c3ccco3)ccc2n1C	CHX counter 23.6 (no result: Giardia FBPA inh)
Cn1c(=O)c2c(-c3ccccc3)n3c(c2n(C)c1=O)C(c1cccc([N+](=O)[O-])c1)Nc1ccccc1-3 (centres undefined)	none (no result: LmPK inh, CHX counter, Shiga inhibitor, Giardia FBPA inh)
CN(CCc1ccccn1)C(=O)CCc1nnc(CCCc2ccccc2)o1	CHX counter 45.0, Shiga inhibitor 72.8
COc1ccc(C(c2c(O)cc(C)n(Cc3ccco3)c2=O)N2CCCCC2)cc1OC (centres undefined)	Sm TGR inh 7.94µM (no result: LmPK inh, CHX counter, Shiga inhibitor, Giardia FBPA inh)
O=C(c1cnn(-c2ccccc2)c1)c1ccccc1O	LmPK inh inconclusive, CHX counter 70, Shiga inhibitor 75
O=c1[nH]c(C2CCCN(S(=O)(=O)c3cccc(F)c3)C2)nc2c1nnn2Cc1ccccc1 (centres undefined)	none
CCOc1cc(/C=N/O)ccc1OS(=O)(=O)c1ccc(C)cc1	none
CCOc1ccc(/C=C/C(=O)CCC(=O)O)cc1	CHX counter 54, Shiga inhibitor 74
CCCc1ccc(-c2cc(C(=O)Nc3ccc([N+](=O)[O-])cn3)c3ccccc3n2)cc1	CHX counter 21, Shiga inhibitor 17
CCOC(=O)C1=C(c2ccc(OC)cc2)OC(N)=C(C#N)C1c1cccnc1 (centres undefined)	Sm TGR inh 11µM
Cc1ccc(C2Nc3ccccc3-c3nc4ccccc4n32)o1 (centres undefined)	CHX counter 54, Shiga inhibitor 67
CC(C)n1c(=O)[nH]c2ccccc21	none
CCC(c1nnnn1CCc1ccccc1)N(Cc1ccco1)Cc1cc2cc(C)cc(C)c2[nH]c1=O (centres undefined)	Sm TGR inh 56µM
Cc1ccc(-c2nn(-c3cccc(F)c3)cc2CN2CCN(c3ccccn3)CC2)o1	Sm TGR inh inconclusive
CCCCCCCC/C=C\CCCCCCCCCCCC(=O)O	none (no result: Sm TGR inh, LmPK inh, Tb PYK inh)
COc1ccc(NC(=O)Nc2nc3ccccc3s2)cc1	CHX counter 44, Shiga inhibitor 114
CCCCc1ccc(NC(=S)N2CCN(C(=O)OCC)CC2)cc1	none
CCc1ccc2[nH]c(=O)c(CN(Cc3ccccc3)Cc3nnnn3Cc3ccco3)cc2c1	Sm TGR inh inconclusive, CHX counter 24, Shiga inhibitor 72
O=C(Nc1ccc2c(c1)OCCO2)c1ccc(Br)s1	CHX counter 55, Shiga inhibitor 40
CCCCn1c(SCC(=O)c2ccccc2)nc2sc3c(c2c1=O)CCCC3	none (no result: LmPK inh, CHX counter, Shiga inhibitor, Giardia FBPA inh)
Cc1ccc(C)c(NC(=O)c2c(Cl)nc3ccccn23)c1	none
Cc1ccc(NC(=O)CCNC(=O)c2ccc(Br)cc2)nc1	CHX counter 17.9, Shiga inhibitor 56.3
COc1ccc(N2CCN(C(c3ccccc3OC)c3nnnn3Cc3ccco3)CC2)cc1 (centres undefined)	none
O=C(CN1CCCCC1)Nc1cccc(Br)c1	CHX counter 15
O=C(COC(=O)c1c2c(nc3ccccc13)CCCCC2)c1ccc(Cl)s1	Shiga inhibitor 78
O=C(C1=C[C@@H](c2ccc(Br)cc2)C[C@@H](OCCCCO)O1)N1CCN(Cc2ccccc2)CC1	Sm TGR inh 20µM
O/N=C/c1ccc(OCc2ccccc2)c(Cl)c1	CHX counter 37, Shiga inhibitor 76
Cc1ccccc1OCC(=O)Nc1cccc2nsnc12	none
O=C(N/N=C/c1ccccc1F)c1ccccc1OCc1ccccc1	CHX counter 20, Shiga inhibitor 75
c1ccc(Sc2ncnc3c2oc2ccccc23)nc1	CHX counter 64, Shiga inhibitor 115
O=C(NCCc1cn2ccsc2n1)c1cccs1	CHX counter 23, Shiga inhibitor 25
O=c1[nH]c(C2CCCN(S(=O)(=O)c3ccccc3)C2)nc2c1nnn2Cc1ccccc1 (centres undefined)	Sm TGR inh 89µM
CCSc1nnc2ccc(-c3ccco3)nn12	Sm TGR inh 35.5µM
CCCS(=O)(=O)N1CCN(S(=O)(=O)c2ccccc2)CC1	none
CC(=O)c1cc2c(C)c(C(=O)c3ccccc3)oc2cc1O	CHX counter 45, Shiga inhibitor 79
Cc1occc1-c1nnc(SCC(=O)c2ccc(Cl)cc2)n1CC1CCCO1 (centres undefined)	Sm TGR inh 20µM
COc1ccc(/C(C)=N/NC(=O)c2nc(C)cc(C)n2)cc1	CHX counter 32, Shiga inhibitor 50
Cc1ccc(OCc2nc(-c3ccccn3)n[nH]2)cc1	CHX counter 32, Giardia FBPA inh inconclusive
CCn1c(SCC(=O)c2ccccc2)nnc1-c1ccoc1C	CHX counter 21, Shiga inhibitor 50
CCN1C(=O)/C(=C\N2CCCc3ccccc32)SC1=S	none
COc1cccc(C(=O)COc2ccc3ccc(=O)oc3c2)c1	none
Cc1cc(NC(=O)c2c(-c3c(F)cccc3Cl)noc2C)no1	none
CCCC(=O)Nc1nnc(SCc2cc(=O)c3cc(C)ccc3[nH]2)s1	none (no result: LmPK inh, CHX counter, Shiga inhibitor, Giardia FBPA inh)
